In PubChem BioAssay (EPA / NIEHS):
“And” between values parts separate entries of the source, which are not always exact repeats. Equal entries are not always repeated. Results filed as inconclusive are left out. Some structures have more than one record in an assay (separate samples or runs), and their calls can disagree. The source made the active and inactive calls. How the source made its calls, unless noted: active means hit-call score of the fitted dose curve at least 0.9, where 1 is the maximum; inconclusive means response in the unintended direction; inactive means score below 0.9.

Legend:
[1] = ATG_GAL4_TRANS: Attagene TRANS-FACTORIAL HepG2 Assay for GAL4 (Internal Marker) (AID 2282976); conditions: HepG2 Attagene TRANS GAL4 internal marker reporter
Method in brief: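 HepG2 cells transiently transfected with multiplexed GAL4-UAS reporter constructs were dosed for 24 h. Reporter mRNA was measured by RT-PCR, 6-FAM primer extension, HpaI digestion and capillary electrophoresis, and gain of signal was fitted relative to DMSO.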

[2] = ATG_M_06_TRANS: Attagene TRANS-FACTORIAL HepG2 Assay for M06 Transcription Factor (Internal Marker) (AID 2282983); conditions: HepG2 Attagene TRANS M06 internal marker reporter;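 further: reporter transcript level by RT-PCR then capillary electrophoresis fluorescence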
Method in brief: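 In this multiplexed HepG2 system, compounds are incubated 24 h with cells carrying GAL4-UAS reporter units. Reporter RNA is amplified and resolved by capillary electrophoresis, and induction is scored against DMSO.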

[3] = ATG_M_32_TRANS: Attagene TRANS-FACTORIAL HepG2 Assay for M32 Transcription Factor (Internal Marker) (AID 2282984); conditions: HepG2 Attagene TRANS M32 internal marker reporter;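 further: transcript level of a background control reporter unit measured by RT-PCR and capillary electrophoresis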
Method in brief: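 Cell-based TRANS-format assay in HepG2: exogenous chimeric GAL4 reporter units transiently expressed, compounds applied 24 h. Reporter mRNA detected by RT-PCR plus capillary electrophoresis; this readout is an internal background marker.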

[4] = molecular target: Nuclear receptor subfamily 4 group A member 2 (Homo sapiens) (UniProt P43354); assay: ATG_NURR1_TRANS: Attagene TRANS-FACTORIAL HepG2 Assay for human Nuclear Receptor Related Protein 1 (NURR1) (AID 2282985); conditions: HepG2 Attagene TRANS reporter, mRNA readout
Nuclear receptor subfamily 4 group A member 2 (Homo sapiens), sequence (P43354 whole entry, looked up, the tested form may be a part): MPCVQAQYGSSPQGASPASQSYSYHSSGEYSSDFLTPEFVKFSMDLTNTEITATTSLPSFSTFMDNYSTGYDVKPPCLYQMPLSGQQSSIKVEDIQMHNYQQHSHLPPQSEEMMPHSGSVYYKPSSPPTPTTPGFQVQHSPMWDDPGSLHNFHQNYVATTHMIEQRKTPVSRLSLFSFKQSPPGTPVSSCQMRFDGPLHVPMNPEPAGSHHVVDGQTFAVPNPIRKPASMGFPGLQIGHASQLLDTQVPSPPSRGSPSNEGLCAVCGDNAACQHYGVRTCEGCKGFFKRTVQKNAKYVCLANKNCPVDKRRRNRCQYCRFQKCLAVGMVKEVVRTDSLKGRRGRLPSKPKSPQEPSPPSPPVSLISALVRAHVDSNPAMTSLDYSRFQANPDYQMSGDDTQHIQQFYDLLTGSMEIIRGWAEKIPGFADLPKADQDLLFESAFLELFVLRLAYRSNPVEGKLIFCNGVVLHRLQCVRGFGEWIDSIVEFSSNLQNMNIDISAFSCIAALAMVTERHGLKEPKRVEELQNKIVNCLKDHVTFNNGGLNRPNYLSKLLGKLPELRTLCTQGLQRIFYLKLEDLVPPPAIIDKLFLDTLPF
Method in brief: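 Measures transcriptional activation by an exogenous NR-Gal4 chimera in transfected HepG2 liver cells. After 24 h, reporter RNA is reverse-transcribed, amplified and resolved by capillary electrophoresis; DMSO defines baseline.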

[5] = molecular target: Transcriptional activator Myb (Homo sapiens) (UniProt P10242); assay: ATG_Myb_CIS: Attagene CIS-FACTORIAL HepG2 Assay for human Myeloblastosis (Myb) Proto-Oncogene Transcription Factor (AID 2282986; active means hit-call score of the fitted dose curve at least 0.9, where 1 is the maximum; inactive means score below 0.9); conditions: HepG2 Attagene CIS-FACTORIAL Myb reporter transcription; actives raise or lower the signal
Transcriptional activator Myb (Homo sapiens), sequence (P10242 whole entry, looked up): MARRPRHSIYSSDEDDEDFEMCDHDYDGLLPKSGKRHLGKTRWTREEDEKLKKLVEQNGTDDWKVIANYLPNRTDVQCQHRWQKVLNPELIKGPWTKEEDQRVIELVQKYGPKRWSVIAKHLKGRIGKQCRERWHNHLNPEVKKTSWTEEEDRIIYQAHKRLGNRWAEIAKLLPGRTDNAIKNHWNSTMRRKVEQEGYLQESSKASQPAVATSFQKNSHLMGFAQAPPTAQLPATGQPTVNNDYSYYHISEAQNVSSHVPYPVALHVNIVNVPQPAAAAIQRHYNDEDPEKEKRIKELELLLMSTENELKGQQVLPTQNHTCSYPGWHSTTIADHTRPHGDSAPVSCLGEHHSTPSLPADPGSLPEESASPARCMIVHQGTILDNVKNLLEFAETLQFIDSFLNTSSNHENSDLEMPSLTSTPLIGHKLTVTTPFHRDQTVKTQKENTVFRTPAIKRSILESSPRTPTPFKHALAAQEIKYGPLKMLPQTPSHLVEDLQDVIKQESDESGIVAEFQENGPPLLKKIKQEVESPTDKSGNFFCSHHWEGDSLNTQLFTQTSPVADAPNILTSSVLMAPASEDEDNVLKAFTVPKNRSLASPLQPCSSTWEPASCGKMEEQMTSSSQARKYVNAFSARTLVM
Method in brief: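 HepG2 cells were transiently transfected with cis-regulated multiple reporter transcription units reflecting endogenous Myb activity, then exposed to compound for 24 hours. Reporter mRNA was measured by RT-PCR with capillary electrophoresis; bidirectional fitting versus DMSO baseline.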

[6] = molecular target: Estrogen-related receptor gamma (Homo sapiens) (UniProt P62508); assay: ATG_ERRg_TRANS: Attagene TRANS-FACTORIAL HepG2 Assay for human Estrogen-Related Receptor gamma (ERRg) (AID 2282977); conditions: HepG2 Attagene TRANS reporter, ERRg transactivation;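 further: hits increase reporter signal over DMSO so potencies reflect activators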
Estrogen-related receptor gamma (Homo sapiens), sequence (P62508 whole entry, looked up, the tested form may be a part): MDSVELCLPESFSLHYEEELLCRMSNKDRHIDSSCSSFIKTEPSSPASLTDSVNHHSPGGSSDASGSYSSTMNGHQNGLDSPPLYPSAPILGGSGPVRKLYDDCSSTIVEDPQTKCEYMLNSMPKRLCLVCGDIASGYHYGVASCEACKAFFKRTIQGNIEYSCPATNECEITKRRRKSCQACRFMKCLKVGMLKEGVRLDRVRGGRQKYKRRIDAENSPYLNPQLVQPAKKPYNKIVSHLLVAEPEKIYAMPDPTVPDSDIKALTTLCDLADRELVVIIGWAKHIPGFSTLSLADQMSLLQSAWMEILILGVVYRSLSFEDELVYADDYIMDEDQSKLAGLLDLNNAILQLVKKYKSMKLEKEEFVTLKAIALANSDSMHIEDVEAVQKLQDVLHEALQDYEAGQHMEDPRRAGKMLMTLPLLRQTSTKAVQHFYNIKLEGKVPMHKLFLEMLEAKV
Method in brief: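 Readout: fluorescent reporter-mRNA fragments resolved by capillary electrophoresis after RT-PCR and HpaI cut. Cells: transiently transfected HepG2 carrying GAL4-UAS reporters driven by exogenous NR-Gal4 chimeras, dosed 24 h. Activity fitted upward relative to DMSO baseline.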

[7] = molecular target: Glucocorticoid receptor (Homo sapiens) (UniProt P04150); assay: ATG_GR_TRANS: Attagene TRANS-FACTORIAL HepG2 Assay for human Glucocorticoid Receptor (GR) (AID 2282978); conditions: HepG2 Attagene TRANS GR reporter, mRNA transcription;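 further: activators score as hits since higher reporter transcript over DMSO is fitted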
Glucocorticoid receptor (Homo sapiens), sequence (P04150 whole entry, looked up, the tested form may be a part): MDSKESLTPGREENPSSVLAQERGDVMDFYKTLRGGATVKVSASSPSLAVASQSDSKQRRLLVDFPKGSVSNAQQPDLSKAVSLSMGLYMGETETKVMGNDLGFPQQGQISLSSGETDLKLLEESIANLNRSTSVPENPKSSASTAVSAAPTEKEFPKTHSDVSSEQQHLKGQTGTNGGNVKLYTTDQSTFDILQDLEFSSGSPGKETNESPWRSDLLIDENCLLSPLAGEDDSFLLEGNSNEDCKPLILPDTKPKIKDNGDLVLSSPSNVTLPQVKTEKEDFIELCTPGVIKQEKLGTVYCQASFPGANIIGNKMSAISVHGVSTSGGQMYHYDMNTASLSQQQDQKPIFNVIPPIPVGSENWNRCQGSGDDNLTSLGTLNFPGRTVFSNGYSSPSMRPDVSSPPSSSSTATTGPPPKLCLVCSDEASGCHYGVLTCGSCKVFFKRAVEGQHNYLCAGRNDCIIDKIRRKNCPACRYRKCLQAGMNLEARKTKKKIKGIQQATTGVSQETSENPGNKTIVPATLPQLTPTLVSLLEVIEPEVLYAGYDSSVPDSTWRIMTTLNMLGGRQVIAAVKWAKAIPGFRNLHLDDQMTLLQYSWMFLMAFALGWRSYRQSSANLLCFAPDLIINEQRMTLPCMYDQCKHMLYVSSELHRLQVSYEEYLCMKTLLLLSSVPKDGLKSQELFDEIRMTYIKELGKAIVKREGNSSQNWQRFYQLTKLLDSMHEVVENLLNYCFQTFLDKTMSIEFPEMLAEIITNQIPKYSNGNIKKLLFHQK
Method in brief: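 HepG2 cells transiently transfected with multiplexed reporter units in which chimeric NR-GAL4 proteins drive GAL4-UAS reporters; 24 h compound exposure. Reporter mRNA measured by RT-PCR, 6-FAM labelling, HpaI digestion and capillary electrophoresis; gain-of-signal fitted versus DMSO.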

[8] = molecular target: Bile acid receptor (Homo sapiens) (UniProt Q96RI1); assay: ATG_FXR_TRANS: Attagene TRANS-FACTORIAL HepG2 Assay for Farnesoid X Receptor (FXR) (AID 2282979); conditions: HepG2 Attagene TRANS FXR-GAL4 reporter transcription;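 further: hits raise reporter mRNA above DMSO so AC50 marks FXR activation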
Bile acid receptor (Homo sapiens), sequence (Q96RI1 whole entry, looked up, the tested form may be a part): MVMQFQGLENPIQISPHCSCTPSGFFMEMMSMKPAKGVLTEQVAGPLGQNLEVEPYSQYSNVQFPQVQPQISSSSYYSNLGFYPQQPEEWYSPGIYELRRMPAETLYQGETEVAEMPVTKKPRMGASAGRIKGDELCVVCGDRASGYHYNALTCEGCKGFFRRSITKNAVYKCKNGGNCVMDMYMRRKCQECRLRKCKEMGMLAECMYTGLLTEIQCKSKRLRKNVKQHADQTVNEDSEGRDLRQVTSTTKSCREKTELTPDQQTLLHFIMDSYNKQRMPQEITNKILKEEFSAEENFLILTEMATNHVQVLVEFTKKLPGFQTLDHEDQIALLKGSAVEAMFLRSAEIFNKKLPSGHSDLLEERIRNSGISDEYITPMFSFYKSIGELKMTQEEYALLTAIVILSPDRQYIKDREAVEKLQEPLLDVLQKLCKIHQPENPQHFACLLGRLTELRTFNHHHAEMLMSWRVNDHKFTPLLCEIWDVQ
Method in brief: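 HepG2 cells transiently transfected with reporter constructs in which a chimeric FXR-GAL4 protein drives a GAL4-UAS reporter; 24 h compound exposure. Reporter mRNA measured by RT-PCR, FAM labelling, HpaI digestion and capillary electrophoresis; gain-of-signal versus DMSO.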

[9] = molecular target: Oxysterols receptor LXR-beta (Homo sapiens) (UniProt P55055); assay: ATG_LXRb_TRANS: Attagene TRANS-FACTORIAL HepG2 Assay for human Liver X Receptor beta (LXRb) (AID 2282981); conditions: HepG2 Attagene TRANS GAL4-LXRb reporter, mRNA
Oxysterols receptor LXR-beta (Homo sapiens), sequence (P55055 whole entry, looked up, the tested form may be a part): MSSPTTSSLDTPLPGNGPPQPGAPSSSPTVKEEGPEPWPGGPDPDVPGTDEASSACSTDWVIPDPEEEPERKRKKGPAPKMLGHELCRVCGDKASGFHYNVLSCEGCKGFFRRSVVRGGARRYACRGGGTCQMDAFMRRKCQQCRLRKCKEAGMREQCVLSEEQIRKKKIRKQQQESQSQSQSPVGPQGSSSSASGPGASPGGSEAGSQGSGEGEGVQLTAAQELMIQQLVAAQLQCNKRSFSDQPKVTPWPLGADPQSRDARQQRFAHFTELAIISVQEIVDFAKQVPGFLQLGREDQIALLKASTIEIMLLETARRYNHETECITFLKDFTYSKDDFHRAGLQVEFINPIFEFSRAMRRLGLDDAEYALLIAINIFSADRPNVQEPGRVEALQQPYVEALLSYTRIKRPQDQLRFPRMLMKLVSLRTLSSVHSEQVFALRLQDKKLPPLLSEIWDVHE
Method in brief: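 After 24 h of chemical treatment, transfected HepG2 cells yield total RNA; reporter cDNA is PCR-amplified, FAM-labelled, HpaI-cut and run on capillary electrophoresis. Signal reflects chimeric LXRb-Gal4 activity on GAL4-UAS reporters.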

[10] = molecular target: Hepatocyte nuclear factor 4-alpha (Homo sapiens) (UniProt P41235); assay: ATG_HNF4a_TRANS: Attagene TRANS-FACTORIAL HepG2 Assay for human Hepatocyte Nuclear Factor 4 alpha (HNF4a) (AID 2282982); conditions: HepG2 HNF4a transactivation reporter, mRNA readout
Hepatocyte nuclear factor 4-alpha (Homo sapiens), sequence (P41235 whole entry, looked up): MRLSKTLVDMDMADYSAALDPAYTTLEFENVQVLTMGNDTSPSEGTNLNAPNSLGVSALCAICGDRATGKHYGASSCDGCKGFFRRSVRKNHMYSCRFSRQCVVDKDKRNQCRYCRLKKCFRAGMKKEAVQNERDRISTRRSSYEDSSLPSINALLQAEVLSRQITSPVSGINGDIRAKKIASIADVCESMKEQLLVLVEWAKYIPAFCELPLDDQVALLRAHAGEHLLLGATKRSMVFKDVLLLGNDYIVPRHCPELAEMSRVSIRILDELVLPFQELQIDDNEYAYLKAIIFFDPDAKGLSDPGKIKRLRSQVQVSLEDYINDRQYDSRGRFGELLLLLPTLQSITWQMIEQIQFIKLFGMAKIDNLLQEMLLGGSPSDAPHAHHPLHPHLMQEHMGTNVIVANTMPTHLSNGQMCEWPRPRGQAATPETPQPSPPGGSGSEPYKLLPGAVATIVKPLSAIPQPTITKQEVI
Method in brief: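 Multiplexed reporter assay: transfected HepG2, 24 h exposure, total RNA → oligo(dT) RT → PCR → 6-FAM extension → HpaI digest → CE fluorescence. DMSO = negative control.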

Measured: AC50

O=C(O)C(F)(F)C(F)(F)C(F)(F)C(F)(F)C(F)(F)C(F)(F)C(F)(F)F
inactive: [1] | [2] | [3] | [4] | [5]

COC(=O)c1ccccc1CS(=O)(=O)NC(=O)Nc1nc(OC)cc(OC)n1
inactive: all assays above

CCOc1nc(NC)nc(NC(=O)NS(=O)(=O)c2ccccc2C(=O)OC)n1
inactive: [6] | [7] | [8] | [5]

CC(C)OC(=O)Nc1cccc(Cl)c1
inactive: [6] | [10] | [2] | [3] | [4] | [5]

OCCOc1ccccc1
inactive: [6] | [7] | [3] | [4] | [5]

CCOCN(C(=O)CCl)c1c(C)cccc1CC
inactive: [1] | [6] | [9] | [3] | [4] | [5]

CCc1ccc(C(=O)NN(C(=O)c2cc(C)cc(C)c2)C(C)(C)C)cc1
inactive: [6] | [7] | [8] | [10] | [2] | [5]

COC(=O)c1ccccc1S(=O)(=O)NC(=O)Nc1nc(C)nc(OC)n1
inactive: [1] | [10] | [2] | [3] | [4] | [5]

ClC1C(Cl)C(Cl)C(Cl)C(Cl)C1Cl (stereo not drawn)
inactive: [1] | [6] | [8] | [10] | [2] | [3] | [4] | [5]
active: [8] 139 µM

O=S(=O)(O)C(F)(F)C(F)(F)C(F)(F)C(F)(F)C(F)(F)C(F)(F)C(F)(F)C(F)(F)F
not listed: [7] | [8] | [9]
inactive: all other assays above

CCC(C)(NC(=O)c1cc(Cl)c(C)c(Cl)c1)C(=O)CCl (stereo not drawn)
not listed: [1] | [9]
inactive: all other assays above

Oc1cc(Cl)ccc1Oc1ccc(Cl)cc1Cl
active: [8] 11.1 µM and 17.1 µM | [4] 11.1 µM
inactive: [1] | [6] | [7] | [8] | [10] | [2] | [3] | [4] | [5]

C[C@H]1[C@H](c2ccc(Cl)cc2)SC(=O)N1C(=O)NC1CCCCC1
inactive: [6] | [10] | [2] | [4] | [5]

O=C(O)CCCOc1ccc(Cl)cc1Cl
inactive: [1] | [10] | [2] | [5]

CCCN(CCC)c1c([N+](=O)[O-])cc(C(F)(F)F)cc1[N+](=O)[O-]
inactive: [1] | [2] | [3] | [4] | [5]

CCCN(CCOc1c(Cl)cc(Cl)cc1Cl)C(=O)n1ccnc1
not listed: [7] | [9]
inactive: all other assays above

O=C(O)COc1ccc(Cl)cc1Cl
not listed: [6] | [8] | [9]
inactive: all other assays above

Cc1cc(C)nc(NC(=O)NS(=O)(=O)c2ccccc2C(=O)OC2COC2)n1
inactive: [6] | [7] | [9] | [10] | [2] | [5]

CCS(=O)(=O)c1cccnc1S(=O)(=O)NC(=O)Nc1nc(OC)cc(OC)n1
not listed: [1] | [9]
inactive: all other assays above

O=C(Nc1ccccc1)Nc1cnns1
active: [5] 78.3 µM
not listed: [1] | [2] | [9]
inactive: all other assays above

CC1(C)C(C=C(Cl)Cl)C1C(=O)OC(C#N)c1ccc(F)c(Oc2ccccc2)c1 (stereo not drawn)
not listed: [8] | [9] | [10]
inactive: all other assays above

Oc1ccc(Cl)cc1Cc1ccccc1
active: [7] 33.6 µM | [4] 14.7 µM | [5] 15.2 µM
inactive: [1] | [7] | [10] | [2] | [3] | [4] | [5]

COP(=S)(OC)Oc1ccc([N+](=O)[O-])cc1
inactive: [1] | [10] | [2] | [3] | [4] | [5]

CCN(CC)C(=O)SCc1ccc(Cl)cc1
not listed: [1] | [2] | [9]
inactive: all other assays above

CC(C)(C)C(O)C(Oc1ccc(Cl)cc1)n1cncn1 (stereo not drawn)
inactive: [1] | [10] | [2] | [3] | [4] | [5]

COP(=S)(OC)Oc1ccc(SC)c(C)c1
not listed: [6] | [8] | [9]
inactive: all other assays above

CNC(=O)Oc1ccccc1OC(C)C
inactive: [7] | [9] | [4] | [5]

COc1cc(OC)nc(NC(=O)NS(=O)(=O)c2cc(NC=O)ccc2C(=O)N(C)C)n1
inactive: [8] | [10] | [4] | [5]

O=[N+]([O-])/N=C1\NCCN1Cc1ccc(Cl)nc1
inactive: [7] | [8] | [3] | [4] | [5]

Cc1[nH]c(=O)n(C(C)(C)C)c(=O)c1Cl
inactive: [10] | [2] | [3] | [5]

COP(=O)(OC)OC=C(Cl)Cl
inactive: [10] | [2] | [3] | [4] | [5]

O=[N+]([O-])c1c(Cl)c(Cl)c(Cl)c(Cl)c1Cl
inactive: [7] | [10] | [3] | [4] | [5]

CCOC1Oc2ccc(OS(C)(=O)=O)cc2C1(C)C (stereo not drawn)
inactive: [10] | [3] | [4] | [5]

O=S1OCC2C(CO1)C1(Cl)C(Cl)=C(Cl)C2(Cl)C1(Cl)Cl (stereo not drawn)
inactive: [10] | [2] | [3] | [4] | [5]

CNC(=O)/C=C(\C)OP(=O)(OC)OC
not listed: [1] | [4] | [6]
inactive: all other assays above

CNC(=O)CSP(=S)(OC)OC
inactive: [10] | [2] | [3] | [4] | [5]

[2H]C1([2H])[n+]2ccccc2-c2cccc[n+]2C1([2H])[2H]
inactive: [7] | [10] | [2] | [3] | [5]

CC1(c2ccc(Oc3ccccc3)cc2)OC(=O)N(Nc2ccccc2)C1=O (stereo not drawn)
inactive: [7] | [10] | [3] | [4] | [5]

Clc1ccccc1-c1nnc(-c2ccccc2Cl)nn1
inactive: [10] | [3] | [4] | [5]

CC[C@H](C)[C@H]1O[C@]2(C=C[C@@H]1C)C[C@@H]1C[C@@H](C/C=C(\C)[C@@H](O[C@H]3C[C@H](OC)[C@@H](O[C@H]4C[C@H](OC)[C@@H](O)[C@H](C)O4)[C@H](C)O3)[C@@H](C)/C=C/C=C3\CO[C@@H]4[C@H](O)C(C)=C[C@@H](C(=O)O1)[C@]34O)O2 (tested in a mixture with another compound)
inactive: [7] | [9] | [10] | [5]

C#CCN1C(=O)COc2cc(F)c(N3C(=O)C4=C(CCCC4)C3=O)cc21
inactive: [7] | [9] | [10] | [3] | [4] | [5]

CC(C)(C)C(O)/C(=C\c1ccc(Cl)cc1Cl)n1cncn1 (stereo not drawn)
inactive: [6] | [2] | [3] | [5]

N#Cc1c(Cl)c(Cl)c(Cl)c(C#N)c1Cl
inactive: [7] | [8] | [9] | [10] | [5]

CCC(C)(C)C(=O)OC1=C(c2ccc(Cl)cc2Cl)C(=O)OC12CCCCC2
inactive: [6] | [4] | [5]

CNC(=O)Oc1cccc(N=CN(C)C)c1
inactive: [8] | [10] | [2] | [5]

COc1nn(CSP(=S)(OC)OC)c(=O)s1
inactive: [7] | [8] | [2] | [3] | [5]

CN1CSC(=S)N(C)C1
inactive: [7] | [2] | [3] | [4] | [5]

CC(C)N(C(=O)COc1nnc(C(F)(F)F)s1)c1ccc(F)cc1
inactive: [6] | [4] | [5]

COC(=O)c1ccccc1S(=O)(=O)NC(=O)N(C)c1nc(C)nc(OC)n1
inactive: [10] | [2] | [4] | [5]

O=C(NC(=O)c1c(F)cccc1F)Nc1ccc(OC(F)(F)C(F)OC(F)(F)F)c(Cl)c1 (stereo not drawn)
inactive: [6] | [10] | [2] | [5]

N#CN
inactive: [9] | [10] | [2] | [3] | [4] | [5]

O=C1c2ccccc2C(=O)N1SC(Cl)(Cl)Cl
inactive: [10] | [3] | [4] | [5]

CCC(C)Nc1c([N+](=O)[O-])cc(C(C)(C)C)cc1[N+](=O)[O-] (stereo not drawn)
inactive: [10] | [4] | [5]
